Source: PubChem
A selection: hits, their analogues and other compounds. The true share with any hit is near 3.5%.
UGM FP inh – M. tuberculosis UGM enzyme inhibitors, primary screen, biochemical, fluorescence polarization, single point. purified UGM, fluorescence polarization probe displacement. inhibition, % at 10 µM. 320,000 tested, 0.06% active. UDP-galactopyranose mutase (Mycobacterium tuberculosis (strain ATCC 25618 / H37Rv)), …; in the data active = inhibition above about 10%, passing the limit was not always enough
Target sequence (P9WIQ1 whole entry, looked up): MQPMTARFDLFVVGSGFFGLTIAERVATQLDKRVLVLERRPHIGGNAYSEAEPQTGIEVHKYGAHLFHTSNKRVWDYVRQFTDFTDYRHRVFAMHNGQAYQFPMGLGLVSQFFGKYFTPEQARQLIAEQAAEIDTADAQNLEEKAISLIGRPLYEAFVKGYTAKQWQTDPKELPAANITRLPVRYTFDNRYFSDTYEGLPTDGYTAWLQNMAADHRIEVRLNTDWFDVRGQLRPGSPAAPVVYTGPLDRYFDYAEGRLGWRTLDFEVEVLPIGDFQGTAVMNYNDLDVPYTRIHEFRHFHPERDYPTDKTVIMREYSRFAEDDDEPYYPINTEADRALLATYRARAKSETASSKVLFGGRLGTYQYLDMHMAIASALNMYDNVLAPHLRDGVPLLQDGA
FBA Mtb inh – Mtb FBA enzyme inhibitors, primary screen, biochemical, fluorescence, strain H37Rv | Fructose-bisphosphate aldolase (Mycobacterium tuberculosis (strain ATCC 25618 / H37Rv)), … | purified M. tuberculosis FBA, fluorescence read-out | inhibition, % at 1 µM | 360,000 tested, 2.3% active | AID 588726, 2011; in the data active = inhibition above about 27%;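 note: 0% = vehicle and 100% = reference inhibitor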
GDH-TPI counter – GDH-TPI coupling enzyme inhibitors, primary screen, artefact control for M. tuberculosis FBA inhibitor project, biochemical, absorbance, full deck | AID 588335, 2011 | 360,000 tested, 1.2% active | inhibition, % at 4.8 µM | GDH-TPI coupled enzyme counterscreen, NADH absorbance; in the data active = inhibition above about 30%;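 note: 0% = DMSO wells and 100% = wells lacking the enzyme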
Mtb betalactam – beta-lactam sensitization of Mtb H37Rv, H37Rv. M. tuberculosis H37Rv growth with meropenem, percent inhibition. inhibition, % at 25 µM. 330,000 tested, 0.27% active; call rule not given here;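 note: growth measured after seven days incubation then overnight dye step; 0% = bacteria only wells and 100% = bacteria with antibiotic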
Rv3671c protease – Rv3671c serine protease inhibitors, primary screen, biochemical, fluorescence polarization, M. tuberculosis H37Rv. P9WHR9. inhibition, % at 5.96 µM. 320,000 tested, 0.048% active. AID 2606, 2010; in the data active = inhibition above about 38%;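 note: extracellular domain of Rv3671c used as enzyme; 0% = enzyme with DMSO and 100% = no enzyme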
* marks the source's active call; other numbers are inactive results; u = inconclusive; x = no result shown; + = active, no number.

SMILES	UGM FP inh	FBA Mtb inh	GDH-TPI counter	Mtb betalactam	Rv3671c protease
CNC(=O)/C(C#N)=C\c1cc(C)n(-c2ccc(N3CCOCC3)cc2)c1C	-2	3	31*	2	6
COc1ccc(OC)c(CN2CCN(C(=O)c3cccc(S(=O)(=O)Nc4ccc(F)cc4)c3)CC2)c1	x	-1	-8	x	x
COc1cc(OC)cc(C(=O)OCCCOC(=O)c2cc(OC)cc(OC)c2)c1	-2	0	0	3	1
COC(=O)c1ccc(COc2ccc(/C=N/Nc3nc(C)cc(=O)[nH]3)cc2)cc1	-3	0	36*	1	-2
O=C(NNS(=O)(=O)c1ccccc1)C1CCCCC1	-2	3	-1	0	3
Cc1cc2nccc(-c3ccc(F)cc3)n2n1	0	3	-3	-2	6
COc1ccc(NC(=O)N(C)C[C@H]2Oc3c(NC(=O)Cc4ccccc4)cccc3C(=O)N([C@H](C)CO)C[C@@H]2C)cc1	-1	4	4	3	-1
Cn1c2ccsc2c2ncn(Cc3ccc(F)cc3)c(=O)c21	x	3	7	-2	-1
CCOC(=O)c1c(NC(=O)c2c(N)n(CCCOC)c3nc4ccccc4nc23)sc2c1CCCC2	-3	-3	1	2	6
O=C(COc1ccccc1)NCc1ccccc1	0	2	-7	10	-7
Cc1ccc(-n2c(C)cc(C=C(C#N)C#N)c2C)cc1	1	-1	39*	-8	6
CCOc1ccc(/C=C/C(=O)N(CC)CC(=O)Nc2c(F)cccc2F)cc1OC	x	10	32*	x	x
O=C(CN(c1ccc(F)cc1)S(=O)(=O)c1ccccc1)NC1CCCCCC1	-3	2	-2	-8	5
O=C(C[C@H]1C[C@H](C(=O)N2CCOCC2)[C@@]2(CCC3CCCC3)c3[nH]c4cc(-c5ccco5)ccc4c3CCN2C1=O)NCCN1CCOCC1	x	41*	12	x	x
CC1CCCC(C)N1CCCNC(=O)c1cc2c(s1)-c1ccccc1OC2 (stereo not drawn)	-2	+	25	6	-3
Cn1nc(C(=O)NCCN2CCOCC2)c2ccccc2c1=O	2	0	1	-4	3
Cc1ccc(C(=O)NC(=S)Nc2ccc(-c3ccc(CO)o3)cc2)cc1	0	1	10	8	-26
CCc1nc(Nc2ccc3c(c2)OCCO3)c2oc3ccccc3c2n1	-2	-1	33*	6	-2
COc1ccc(-c2ccc(C(=O)Nc3ccccc3)c3occc23)c(C)c1	x	-2	4	x	x
O=C(Nc1cccc(S(=O)(=O)N2CCOCC2)c1)c1cc(S(=O)(=O)N2CCOCC2)c(Cl)cc1Cl	x	6	4	x	x
NC(=O)CC[C@H](NC(=O)c1ccc(F)cc1)C(=O)OCC(=O)NCc1ccc2c(c1)OCO2	1	-3	4	0	5
CC(C)(C)CC(=O)Nc1ccc(-c2cn3cccnc3n2)cc1	0	+	15	-2	8
CCOc1ccc(-n2cnnn2)cc1S(=O)(=O)NCc1ccccc1	-1	-1	-2	-3	2
O=C(O)c1cc(-c2ccccc2)nc2nc(N3CCCCC3)sc12	2	x	x	3	-2
COc1ccc2oc(C)c(C(=O)c3ccc(C)cc3)c2c1	1	2	3	8	x
SMILES	UGM FP inh	FBA Mtb inh	GDH-TPI counter	Mtb betalactam	Rv3671c protease
C=CCn1c(=O)c2c(nc(-c3ccc(S(=O)(=O)O)cc3)n2C)n(C)c1=O	-2	+	3	2	2
Cc1oc2c(CN3CCCC3)c(O)ccc2c(=O)c1Oc1ccccc1Br	-1	+	24	u	0
CC(/C=N/NC(=O)Cn1cnc2c1c(=O)n(C)c(=O)n2C)=C\c1ccco1	1	1	41*	-1	1
NC(=O)COc1ccc2cc(-c3ccccc3)c(=O)oc2c1	1	+	31*	83	2
Cc1nn2c(-c3ccccc3)c(-c3ccccc3)nc2[nH]c1=O	1	8	17	-4	1
Oc1ccccc1/C=N/Nc1nc2ccccc2o1	2	9	51*	49	20
O=C(CN1C(=O)NC2(CCCCCC2)C1=O)Nc1ccccc1[N+](=O)[O-]	2	-1	7	-8	-3
O=C(Nc1ccc(Br)cc1)Nc1ccccc1Cl	1	5	10	1	-6
O=C(c1ccco1)c1cn(CC(=O)N2CCCCCC2)c2ccccc12	2	-3	38*	-13	9
COc1ccccc1C(=O)N/N=C/C(C)=C/c1ccccc1	0	-5	32*	-2	5
Cc1nc2c(C(=O)NCc3ccco3)cnn2c(C)c1Cc1ccc(F)cc1Cl	-1	26	6	6	1
